# Laboratory results reported in PubChem BioAssay (Tox21).
# Active and inactive are the calls of the source. Calls follow the shape of the dose curve; as a rule, active = well fitted activation curve with a large enough effect in the repeat runs; inconclusive = weak or mixed curves; inactive = flat fitted curve, though single readings scatter.
# Assay: Caspase-3/7 induction in CHO-K1 cells by small molecules, qHTS assay (AID 1346980); also: nearly all actives have a fitted effect of over 15% in size
# Settings: CHO-K1 caspase-3/7 induction, Caspase-Glo luminescence, 17 h; series mostly up to 92.4 µM
# Text: National Center for Advancing Translational Sciences [NCATS]
# NIH Chemical Genomics Center [NCGC]
# U.S. Environmental Protection Agency [EPA]
# National Institutes of Environmental Health Sciences [NIEHS]
# National Toxicology Program [NTP]
# Apoptosis is a process of programmed cell death and plays a central role in the development of multicellular organisms. It is a highly regulated process and induces cell death by activating caspases, which are the members of cysteine aspartic acid-specific protease (caspase) family. Caspases involved in apoptosis are classified by their mechanism of action as initiator caspases (caspase-2, -8, -9 and -10) and executioner caspases (caspase-3, -6, and -7). Inhibition of apoptosis results in number of cancers, autoimmune diseases, inflammatory diseases and viral infection. To identify small molecule compounds that induce apoptosis, a homogeneous, luminescent Caspase-Glo 3/7 assay was used. Wild type CHO-K1 cells were used to screen Tox21 libraries for identifying caspase-3/7 activity inducers.
# CHO-K1 cells were dispensed at 1,500 per well in 5uL of culture medium into white solid bottom 1536-well plates (Corning Life Sciences, Corning, NY) using a Multidrop Combi (Thermo Scientific, Waltham, MA) dispenser. The assay plates were incubated at 37 C and 5% CO2 for 5hr, and then 23nL of compounds dissolved in DMSO and positive control were transferred using a Pintool station (Wako, San Diego, CA). The assay plates were incubated at 37C and 5% CO2 for 17hr. For caspase-3/7 activity read, 4uL of Caspase-Glo 3/7 reagent (Promega Corporation, Madison, WI) was added to each well of the assay plates using Flying Reagent Dispenser (FRD, Aurora Discovery, San Diego, CA) and incubated the assay plates at room temperature for 30min. The luminescence signal was quantified using a ViewLux plate reader (Perkin Elmer, Shelton, CT).
# % is scaled to controls: 0 for no effect and ±100 for the full control effect.
SMILES,outcome,caspase-3/7 activation
CCCCCCOc1ccccc1C(N)=O,inactive,
O=P(O)(O)OP(=O)(O)O,inactive,
CNC(=O)[C@H]1O[C@@H](n2cnc3c(NCc4cc(Cl)ccc4OCc4cc(C)no4)ncnc32)[C@H](O)[C@@H]1N,inactive,
Cc1ccccc1C(=O)Nc1ccc(C(=O)N2CCCC(N(C)C)c3ccccc32)cc1 (stereo not given),inactive,
O=C(Nc1ccc(Cl)c(Cl)c1)C1CC1,inactive,
CC(C)N(c1ccccc1)C(C)C,inactive,
O=C1c2ccccc2C(=O)c2cc(S(=O)(=O)O)ccc21,inactive,
c1ccc2nccnc2c1,inactive,
C=C(C)C(=O)OCCOP(=O)(O)OCCOC(=O)C(=C)C,inactive,
O=C1O[C@@H]2[C@@H](O)[C@H](O)O[C@@H]2[C@H]1O,inactive,
OCCN(CCO)c1cccc(Cl)c1,inactive,
CCO[Si](CCCS)(OCC)OCC,inactive,
CCNC(=O)C1CC(C)CCC1C(C)C (stereo not given),inactive,
NNc1nnc(NN)c2ccccc12,inactive,
CCCCCCCCCCCCCC,inactive,
CC(C)(C)OC(=O)c1ccc(O)cc1,inactive,
Brc1ccc(-c2ccccc2)cc1,inactive,
O=C(OCC(COC(=O)c1cccnc1)(COC(=O)c1cccnc1)COC(=O)c1cccnc1)c1cccnc1,inactive,
CC(C)CC(=O)O,inactive,
NCCN1CCOCC1,inactive,

SMILES,outcome,caspase-3/7 activation
CN(C)CCOCCO,inactive,
O=C(O)Cc1ccc(Cl)cc1Cl,inactive,
CN(C)C(=O)CNC(=O)Cc1ccccc1,inactive,
Oc1cn2c(n1)Nc1ccc(Cl)c(Cl)c1C2,,-0.902% [at 19 µM] (inactive)
CCCCOC(=O)c1ccccc1,inactive,
COc1nccnc1NS(=O)(=O)c1ccc(N)cc1,inactive,
Cc1cc(NC(=O)C2=C(O)c3ccccc3S(=O)(=O)N2C)no1,inactive,
Cc1ccccc1OCC(O)CO (stereo not given),inactive,
CCCCC(CC)COCCO (stereo not given),inactive,
Nc1nnc(-c2cccc(Cl)c2Cl)c(N)n1,inactive,
CCCCOCCOC(=O)COc1nc(Cl)c(Cl)cc1Cl,inactive,
CCN(C)C(=O)Oc1cccc([C@H](C)N(C)C)c1,inactive,
C=C(C)C1CCC(C)(O)CC1 (stereo not given),inactive,
CC(=O)/C=C/C1C(C)=CCC(C)C1(C)C (stereo not given),inactive,
CNS(=O)(=O)CCc1ccc2[nH]cc(C3CCN(C)CC3)c2c1,inactive,
Cc1ccc(C=O)cc1C,inactive,
CC(C)NCC(O)COc1ccc(COCCOC(C)C)cc1 (stereo not given),inactive,
CCC(C)(CCC(C)C)C(=O)O (stereo not given),inactive,
CC(C)c1ccc2cc(C(C)C)ccc2c1,inactive,
CC(=O)c1sc(C)nc1C,inactive,
